Counter-ions that a name gives are not always drawn. ± gives the uncertainty stated by the source.
Each compound was assayed on Caenorhabditis elegans N2 (assay: food intake (mean delta OD600 / animal over 72 h) with 50 uM loxapine co-treatment (OD600 units per animal); higher = more food eaten (less suppression of loxapine-induced hyperphagia)). Conditions: first compound 33 µM, loxapine concentration 50 µM.
Procedure: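 C. elegans N2 adults (FUDR-sterilised, day 1) in 96-well plates fed gamma-irradiated bacteria. Each library drug (MedChemExpress FDA-approved library) at 33 uM was combined with loxapine at 50 uM. Food intake was measured as bacterial clearance: the change in OD600 from day 1 to 72 h, normalised per animal (mean over 14-21 wells of about 10-12 worms). Drugs flagged for bacterial lysis or sickness were excluded by the authors.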

Row | Structure (SMILES) | food intake
1 | CN1C(=O)C[C@@H](C(=O)N[C@@H](Cc2c[nH]cn2)C(=O)N2CCC[C@H]2C(N)=O)NC1=O [taltirelin] + CN1CCN(C2=Nc3ccccc3Oc3ccc(Cl)cc32)CC1 [loxapine] | 0.022 ± 0.0034
2 | CC(C)(C)C(=O)OCOC(=O)[C@@H]1N2C(=O)[C@@H](/N=C/N3CCCCCC3)[C@H]2SC1(C)C [pivmecillinam (hydrochloride)] + CN1CCN(C2=Nc3ccccc3Oc3ccc(Cl)cc32)CC1 [loxapine] | 0.0244 ± 0.0027
3 | CCCS(=O)(=O)Nc1ccc(F)c(C(=O)c2c[nH]c3ncc(-c4ccc(Cl)cc4)cc23)c1F [vemurafenib] + CN1CCN(C2=Nc3ccccc3Oc3ccc(Cl)cc32)CC1 [loxapine] | 0.012 ± 0.0047
4 | O=C([O-])c1ccccc1O.[Na+] [sodium salicylate] + CN1CCN(C2=Nc3ccccc3Oc3ccc(Cl)cc32)CC1 [loxapine] | 0.0224 ± 0.0057
5 | O=C1CC2(CCCC2)CC(=O)N1CCCCN1CCN(c2ncccn2)CC1 [buspirone (hydrochloride)] + CN1CCN(C2=Nc3ccccc3Oc3ccc(Cl)cc32)CC1 [loxapine] | 0.0245 ± 0.0044
6 | CCN(CC)C(=O)c1cccc(C)c1 + CN1CCN(C2=Nc3ccccc3Oc3ccc(Cl)cc32)CC1 [loxapine] | 0.023 ± 0.0029
7 | O=c1[nH]c(=O)n([C@H]2C[C@H](O)[C@@H](CO)O2)cc1C(F)(F)F [trifluorothymidine] + CN1CCN(C2=Nc3ccccc3Oc3ccc(Cl)cc32)CC1 [loxapine] | 0.0216 ± 0.0028
8 | C#Cc1cccc(Nc2ncnc3cc(OCCOC)c(OCCOC)cc23)c1 [Erlotinib] + CN1CCN(C2=Nc3ccccc3Oc3ccc(Cl)cc32)CC1 [loxapine] | 0.0212 ± 0.0034
9 | CC(CCc1ccccc1)NCC(O)c1ccc(O)c(C(N)=O)c1 (stereo not given) [labetalol (hydrochloride)] + CN1CCN(C2=Nc3ccccc3Oc3ccc(Cl)cc32)CC1 [loxapine] | 0.0213 ± 0.0075
10 | Cc1nc(C(=O)NCC(=O)O)c(O)c2ccc(Oc3ccccc3)cc12 + CN1CCN(C2=Nc3ccccc3Oc3ccc(Cl)cc32)CC1 [loxapine] | 0.0228 ± 0.0037
11 | COc1ccc2[nH]c([S@@+]([O-])Cc3ncc(C)c(OC)c3C)nc2c1 [Esomeprazole (magnesium trihydrate)] + CN1CCN(C2=Nc3ccccc3Oc3ccc(Cl)cc32)CC1 [loxapine] | 0.0226 ± 0.0041
12 | CC=CC(=O)N(CC)c1ccccc1C [crotamiton] + CN1CCN(C2=Nc3ccccc3Oc3ccc(Cl)cc32)CC1 [loxapine] | 0.0223 ± 0.002
13 | C[C@H]1c2cccc(O)c2C(=O)C2=C(O)[C@]3(O)C(=O)C(C(N)=O)=C(O)[C@@H](N(C)C)[C@@H]3[C@@H](O)[C@@H]21 [doxycycline] + CN1CCN(C2=Nc3ccccc3Oc3ccc(Cl)cc32)CC1 [loxapine] | 0.0161 ± 0.0037
14 | CN(C)CCC=C1c2ccccc2C=Cc2ccccc21 [cyclobenzaprine (hydrochloride)] + CN1CCN(C2=Nc3ccccc3Oc3ccc(Cl)cc32)CC1 [loxapine] | 0.0221 ± 0.0063
15 | CC(C(=O)O)c1ccc2c(c1)CC(=O)c1ccccc1S2 (stereo not given) [zaltoprofen] + CN1CCN(C2=Nc3ccccc3Oc3ccc(Cl)cc32)CC1 [loxapine] | 0.0216 ± 0.0032
16 | COC(=O)/C=C/C(=O)OC [dimethyl fumarate] + CN1CCN(C2=Nc3ccccc3Oc3ccc(Cl)cc32)CC1 [loxapine] | 0.0218 ± 0.0043
17 | O=C(O)CCCCCCCC(=O)O [azelaic acid] + CN1CCN(C2=Nc3ccccc3Oc3ccc(Cl)cc32)CC1 [loxapine] | 0.0259 ± 0.018
18 | COc1cc(OC)c(C(=O)CCCN2CCCC2)c(OC)c1 [buflomedil (hydrochloride)] + CN1CCN(C2=Nc3ccccc3Oc3ccc(Cl)cc32)CC1 [loxapine] | 0.0222 ± 0.0028
19 | CC(=O)N1CCN(c2ccc(OCC3COC(Cn4ccnc4)(c4ccc(Cl)cc4Cl)O3)cc2)CC1 (stereo not given) [ketoconazole] + CN1CCN(C2=Nc3ccccc3Oc3ccc(Cl)cc32)CC1 [loxapine] | 0.0239 ± 0.0034
20 | CCOC(=O)C(C)(C)Oc1ccc(Cl)cc1 [clofibrate] + CN1CCN(C2=Nc3ccccc3Oc3ccc(Cl)cc32)CC1 [loxapine] | 0.0218 ± 0.0033

Row | Structure (SMILES) | food intake
21 | CC(=O)CCCCn1c(=O)c2c(ncn2C)n(C)c1=O [pentoxifylline] + CN1CCN(C2=Nc3ccccc3Oc3ccc(Cl)cc32)CC1 [loxapine] | 0.0226 ± 0.002
22 | COc1ccc(CCN(C)CCCN2CCc3cc(OC)c(OC)cc3CC2=O)cc1OC [zatebradine] + CN1CCN(C2=Nc3ccccc3Oc3ccc(Cl)cc32)CC1 [loxapine] | 0.0232 ± 0.0027
23 | Cc1cc(C)c2c(c1)[C@@H](N(Cc1cc(C(F)(F)F)cc(C(F)(F)F)c1)c1nnn(C)n1)CCCN2C[C@H]1CC[C@H](C(=O)O)CC1 [Evacetrapib] + CN1CCN(C2=Nc3ccccc3Oc3ccc(Cl)cc32)CC1 [loxapine] | 0.0229 ± 0.0033
24 | CCOC(N)=O [urethane] + CN1CCN(C2=Nc3ccccc3Oc3ccc(Cl)cc32)CC1 [loxapine] | 0.0215 ± 0.0029
25 | Cc1nc(C)c(Cl)c(O)c1Cl [clopidol] + CN1CCN(C2=Nc3ccccc3Oc3ccc(Cl)cc32)CC1 [loxapine] | 0.0241 ± 0.0032
26 | CCN(CC)CCOC(=O)c1ccc(N)cc1 [procaine (hydrochloride)] + CN1CCN(C2=Nc3ccccc3Oc3ccc(Cl)cc32)CC1 [loxapine] | 0.0224 ± 0.0034
27 | CC1=C(C)C(=O)C(C(CCCCCC(=O)O)c2ccccc2)=C(C)C1=O (stereo not given) [seratrodast] + CN1CCN(C2=Nc3ccccc3Oc3ccc(Cl)cc32)CC1 [loxapine] | 0.0265 ± 0.0088
28 | CN(C)[C@@H]1C(O)=C(C(N)=O)C(=O)[C@@]2(O)C(O)=C3C(=O)c4c(O)cccc4[C@@](C)(O)[C@H]3C[C@@H]12 [Tetracycline (hydrochloride)] + CN1CCN(C2=Nc3ccccc3Oc3ccc(Cl)cc32)CC1 [loxapine] | 0.0228 ± 0.0038
29 | CCCc1nn(C)c2c(=O)[nH]c(-c3cc(S(=O)(=O)N4CCN(C)CC4)ccc3OCC)nc12 [sildenafil (citrate)] + CN1CCN(C2=Nc3ccccc3Oc3ccc(Cl)cc32)CC1 [loxapine] | 0.024 ± 0.0028
30 | CC(C)(C)C(=O)OCOP(=O)(COCCn1cnc2c(N)ncnc21)OCOC(=O)C(C)(C)C [Adefovir dipivoxil] + CN1CCN(C2=Nc3ccccc3Oc3ccc(Cl)cc32)CC1 [loxapine] | 0.0231 ± 0.0029
31 | CN(C)c1cc(NC(=O)CNC(C)(C)C)c(O)c2c1C[C@H]1C[C@H]3[C@H](N(C)C)C(O)=C(C(N)=O)C(=O)[C@@]3(O)C(O)=C1C2=O [tigecycline] + CN1CCN(C2=Nc3ccccc3Oc3ccc(Cl)cc32)CC1 [loxapine] | 0.0234 ± 0.0019
32 | C[N+](C)(C)CCCCCC[N+](C)(C)C [hexamethonium (bromide)] + CN1CCN(C2=Nc3ccccc3Oc3ccc(Cl)cc32)CC1 [loxapine] | 0.0215 ± 0.0099
33 | NC12CC3CC(CC(C3)C1)C2 [amantadine (hydrochloride)] + CN1CCN(C2=Nc3ccccc3Oc3ccc(Cl)cc32)CC1 [loxapine] | 0.0253 ± 0.003
34 | CC(=O)O[C@H]1Cc2ccccc2N(C(N)=O)c2ccccc21 [eslicarbazepine (acetate)] + CN1CCN(C2=Nc3ccccc3Oc3ccc(Cl)cc32)CC1 [loxapine] | 0.0232 ± 0.0043
35 | CO/N=C(\C(=O)N[C@@H]1C(=O)N2C(C(=O)O)=C(CSc3nc(=O)c(O)nn3C)CS[C@H]12)c1csc(N)n1 [ceftriaxone (sodium salt)] + CN1CCN(C2=Nc3ccccc3Oc3ccc(Cl)cc32)CC1 [loxapine] | 0.0251 ± 0.0082
36 | CO/N=C(\C(=O)N[C@@H]1C(=O)N2C(C(=O)O)=C(CSC(=O)c3ccco3)CS[C@H]12)c1csc(N)n1 [ceftiofur (sodium)] + CN1CCN(C2=Nc3ccccc3Oc3ccc(Cl)cc32)CC1 [loxapine] | 0.0225 ± 0.0037
37 | O=C(c1ccccc1)c1ccc2n1CCC2C(=O)O (stereo not given) [ketorolac (romethamine salt)] + CN1CCN(C2=Nc3ccccc3Oc3ccc(Cl)cc32)CC1 [loxapine] | 0.0225 ± 0.0034
38 | CCOc1ccc(NC(C)=O)cc1 [phenacetin] + CN1CCN(C2=Nc3ccccc3Oc3ccc(Cl)cc32)CC1 [loxapine] | 0.0226 ± 0.0036
39 | NNC(=O)c1ccncc1 [isoniazid] + CN1CCN(C2=Nc3ccccc3Oc3ccc(Cl)cc32)CC1 [loxapine] | 0.0217 ± 0.0032
40 | NC(=O)c1ncn([C@@H]2O[C@H](CO)[C@@H](O)[C@H]2O)n1 [ribavirin] + CN1CCN(C2=Nc3ccccc3Oc3ccc(Cl)cc32)CC1 [loxapine] | 0.0212 ± 0.0037
